Screening data from PubChem.
A selection: hits, their analogues and other compounds. The true share with any hit is near 1.7%.
IL1B NFkB pot – enhances IL-1B driven NFkB nuclear translocation. HUVEC IL-1B NFkB p65 nuclear translocation imaging. activation, % at 2 µM. 94,000 tested, 0.3% active. AID 819;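 active = activation above 40%, about the mean plus 3 SD, also judged a hit on visual image review; inconclusive = activation above 40% but not a hit on visual review; inactive = activation not above 40% and no visual hit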;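 note: percent activation is computed from the nuclear over cytoplasmic p65 intensity ratio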
E-sel TNF inh – TNF alpha driven E-selectin expression inhibition; HUVEC TNFa-induced E-selectin immunofluorescence, high content; inhibition, % at 2 µM; 120,000 tested, 0.71% active; AID 1246;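 active = inhibition above the batch mean plus 3 SD, and confirmed as a hit on visual image review, cut at about 43% in these data; inconclusive = passes the inhibition cutoff but fails visual image review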
VCAM1 TNFa inh – reduces TNF alpha induced VCAM1 expression in HUVEC; HUVEC TNFa-induced VCAM-1 immunofluorescence, high-content imaging; inhibition, % at 2 µM; 95,000 tested, 0.48% active; AID 802;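 active = inhibition above the batch mean plus 3 SD, with images confirmed as a hit by eye, cut at about 37% in these data; inconclusive = inhibition above that limit but hit not confirmed in images; inactive = inhibition not above that limit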
HUVEC tox TNFa – HUVEC cytotoxicity counter-screen, TNF alpha stimulated. cell count reduction, % at 2 µM. 93,000 tested, 0.17% active. HUVEC TNFalpha-stimulated, Hoechst cell count, imaging;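 active = cell count reduction exceeding the screen mean by over 5 SD, scaled to untreated wells per plate, cut at about 78% in these data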;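 note: cells counted after 24 h of TNF alpha exposure following the 1 h pretreatment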
IL1B NFkB inh – blocks IL-1B driven NFkB nuclear translocation in HUVEC cells | HUVEC IL-1B NFkB p65 nuclear translocation imaging | 94,000 tested, 0.43% active | inhibition, % at 2 µM | AID 796;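 active = inhibition above about 30% together with a positive call from visual inspection of the well image, limit read from the data; inconclusive = inhibition above a set limit but visual check negative; inactive = inhibition not above a set limit, visual check negative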;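 note: nuclear over cytoplasmic p65 intensity ratio measured by imaging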
HUVEC tox IL1B – toxic to HUVEC cells under IL-1B stimulation. HUVEC cell count loss, Hoechst imaging, IL-1B stimulated. cell count reduction, % at 2 µM. 94,000 tested, 0.41% active. AID 845;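 active = cell count reduction more than 3 SD above the screen-wide mean, cut at about 70% in these data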
Large screens that a line does not name were inactive.

COc1cc(S(=O)(=O)n2nnc3ccccc32)c(OC)cc1Cl	HUVEC tox IL1B 87.1 (no result: HUVEC tox TNFa)
CCOc1ccc(NC(=O)C2CCC(N3C(=O)C4CC=CCC4C3=O)CC2)cc1 (stereo unspecified)	E-sel TNF inh inconclusive
O=C(c1cccs1)N1CCN=C1SCc1ccccc1	E-sel TNF inh 43.7
Cc1n[nH]c(=O)nc1NCc1ccccc1	VCAM1 TNFa inh 88.9 (no result: E-sel TNF inh)
Cc1ccc(-n2c(=O)c3c4c(sc3n(Cc3cc(=O)n5ccccc5n3)c2=O)CCC4)cc1C	E-sel TNF inh 89.8 (no result: IL1B NFkB pot, VCAM1 TNFa inh, HUVEC tox TNFa, IL1B NFkB inh, HUVEC tox IL1B)
COc1ccc(C2C3=C(CC(C)(C)CC3=O)Nc3c2c(=O)[nH]c(=O)n3Cc2ccccc2)cc1OC (stereo unspecified)	none
CCc1nnc(SCc2ccc(C(=O)OC)o2)n1N	none
CC(C)(C)Nc1nc(Oc2ccc(=O)n(-c3ccccc3)n2)nc(N2CCOCC2)n1	none (no result: E-sel TNF inh)
O=C1CSC(c2cccc([N+](=O)[O-])c2)N1c1c(F)cccc1F (stereo unspecified)	none (no result: IL1B NFkB pot, VCAM1 TNFa inh, HUVEC tox TNFa, IL1B NFkB inh, HUVEC tox IL1B)
CCOc1ccc(C2=C(C=Nc3c(C)n(C)n(-c4ccccc4)c3=O)C(c3ccc(F)cc3)c3ccccc3O2)cc1 (stereo unspecified)	none
CCOC(=O)c1ccc(NC(=O)CCNc2c(N3CCCC3)c(=O)c2=O)cc1	VCAM1 TNFa inh 69.6
O=C(CSc1ccc(Cl)cc1)N/N=C/c1cccnc1	none (no result: IL1B NFkB pot, VCAM1 TNFa inh, HUVEC tox TNFa, IL1B NFkB inh, HUVEC tox IL1B)
O=C1CCCc2c1cc(C(=O)NC1CCSC1=O)c(=O)n2-c1ccccc1 (stereo unspecified)	HUVEC tox TNFa 94.0 (no result: VCAM1 TNFa inh)
CCOc1ccc(NC(=O)CN2C(=O)C3CC=CCC3C2=O)cc1 (stereo unspecified)	HUVEC tox IL1B 93.3
CCn1c(SCc2ccc(C)cc2)nnc1-c1cnccn1	IL1B NFkB pot 63.3
COc1ccc(-c2noc(CCC(N)=O)n2)cc1OC	E-sel TNF inh 80
Cc1c(Cl)cccc1N1C(=O)CC(N(O)c2ccccc2)C1=O (stereo unspecified)	E-sel TNF inh 99.8
Cc1cc(OCC(=O)NCc2ccccn2)cc(C)c1Br	none (no result: IL1B NFkB pot, VCAM1 TNFa inh, HUVEC tox TNFa, IL1B NFkB inh, HUVEC tox IL1B)
O=C(CCOc1ccccc1)Nc1ccc(S(=O)(=O)N2CCCC2)cc1	none
COCCNC(=O)C(c1ccc(F)cc1)N(CC1CCCO1)C(=O)CCC(=O)Nc1ccccn1 (stereo unspecified)	E-sel TNF inh 69.1
Cc1cc(Oc2ccc(=O)n(C)n2)nc(=S)[nH]1	none (no result: IL1B NFkB pot, VCAM1 TNFa inh, HUVEC tox TNFa, IL1B NFkB inh, HUVEC tox IL1B)
CCCCC(CCC(=O)Nc1ccccc1C(=O)OCC)C(=O)O (stereo unspecified)	none (no result: E-sel TNF inh)
CCOC(=O)N1CCC(NC(=O)CN2C(=O)CSc3nc(C)cc(C)c32)CC1	E-sel TNF inh 83.5
CC(C)Sc1nc2ccccc2[nH]1	none (no result: IL1B NFkB pot, VCAM1 TNFa inh, HUVEC tox TNFa, IL1B NFkB inh, HUVEC tox IL1B)
Cc1c(F)cccc1NC(=O)CSCC(=O)Nc1ccccc1	none (no result: E-sel TNF inh)
CCOc1ccccc1C1CC(=O)Nc2cc3c(cc21)OCCO3 (stereo unspecified)	none (no result: E-sel TNF inh)
Cc1onc(-c2ccccc2Cl)c1C(=O)Nc1cccc(-c2cn3cccnc3n2)c1	IL1B NFkB inh 94.2, HUVEC tox IL1B 85.0
COc1ccc(C2C3=C(CC(C)(C)CC3=O)Nc3c2c(=O)[nH]c(=O)n3Cc2ccccc2)cc1 (stereo unspecified)	IL1B NFkB pot 101.7
CCN1CCCC1Cn1cnc2c([nH]c3ccc(Cl)cc32)c1=O (stereo unspecified)	none
O=C(O)C1CCCCN1S(=O)(=O)c1ccc(Cl)s1 (stereo unspecified)	none
Cc1cc(C)nc(SCNC(=O)c2ccccc2)n1	HUVEC tox IL1B 81
c1ccc2oc(-c3ccc4nc[nH]c4c3)nc2c1	IL1B NFkB inh 52
Cc1ccc(CNCC(O)(c2ccccc2)c2ccc(Cl)cc2)cc1 (stereo unspecified)	E-sel TNF inh 67 (no result: IL1B NFkB pot, VCAM1 TNFa inh, HUVEC tox TNFa, IL1B NFkB inh, HUVEC tox IL1B)
Cc1cccc(C)c1N1C(=O)CC(N(O)c2ccccc2)C1=O (stereo unspecified)	none
O=C(NCc1ccc(F)cc1)C1CCC(=O)N1C1CCCCC1 (stereo unspecified)	none (no result: E-sel TNF inh)
COc1ccc(-c2nn3c(-c4ccccc4)nnc3s2)cc1	none
CC1(C)NC(=O)N(CNc2cc(Cl)ccc2Cl)C1=O	none
CC(C)Oc1ccccc1C1CC(=O)Nc2cc3c(cc21)OCO3 (stereo unspecified)	VCAM1 TNFa inh 85 (no result: E-sel TNF inh)
O=C(CN1C(=O)C2CCc3[nH]c4ccccc4c3C2C1=O)N1CCCC1 (stereo unspecified)	HUVEC tox TNFa 86 (no result: E-sel TNF inh)
Cc1nnc(-n2ncc(C#N)c2N)c2nn(-c3ccccc3F)c(C)c12	none
O=C(Nc1ccc(-c2nc3cccnc3s2)cc1)c1ccc(Br)o1	E-sel TNF inh 99.9
CCCOc1ccccc1C1CC(=O)Nc2cc3c(cc21)OCCO3 (stereo unspecified)	VCAM1 TNFa inh 51
COc1ccc(-c2cc(C(=O)Nc3cnn(Cc4ccccc4C)c3)no2)cc1OC	E-sel TNF inh 77.7
O=C(Nc1ccccc1)c1ccn[nH]1	IL1B NFkB inh 31
Cc1ccc(C2CC(C(F)(F)F)n3nc(C(=O)NCc4ccco4)cc3N2)cc1 (stereo unspecified)	none
COc1cccc(-n2nnnc2SCC(=O)c2cc(OC)ccc2OC)c1	none (no result: IL1B NFkB pot, VCAM1 TNFa inh, HUVEC tox TNFa, IL1B NFkB inh, HUVEC tox IL1B)
O=S(=O)(c1ccccc1)c1ncc(C(F)(F)F)cc1Cl	none (no result: IL1B NFkB pot, VCAM1 TNFa inh, HUVEC tox TNFa, IL1B NFkB inh, HUVEC tox IL1B)
CS(=O)(=O)CCC(C(=O)OCC(=O)c1ccc(Cl)cc1)N1C(=O)c2ccccc2C1=O (stereo unspecified)	none (no result: IL1B NFkB pot, VCAM1 TNFa inh, HUVEC tox TNFa, IL1B NFkB inh, HUVEC tox IL1B)
CC[n+]1c(/C=C2/C=C(C)CC(C)(C)C2)sc2ccc(OC)cc21	E-sel TNF inh 67
